Rac1 wt GTP bind = human Rac1 wildtype GTP binding, inhibitors and activators; P63000; GST-Rac1 beads, fluorescent GTP binding, flow cytometry; actives lie on both sides; 0 = cold GTP competed, 100 = untreated; GTP binding activity (% of control), % at 10 µM; 0.27% of 190,000 active;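 active means GTP binding activity at least 20 points away from the 100% control level, either lower or higher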
Rab7 wt modul = alters GTP binding to wildtype dog Rab7; GTP binding activity (percent of control), % at 10 µM; GST-Rab7 beads, fluorescent GTP binding, flow cytometry; actives lie on both sides; untreated = 100%, excess cold GTP = 0%; AID 758; 0.055% of 190,000 active;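 active means fluorescent GTP binding to Rab7 beads changed by at least 20 points from the 100% baseline, either direction, mostly lower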;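 further: median green fluorescence of bound Bodipy-FL-GTP per Rab7 bead population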
Cdc42 wt GTP = human Cdc42 wildtype GTP binding change, either direction; P60953; GST-Cdc42 beads, Bodipy-GTP binding, flow cytometry; actives lie on both sides; percent activity (GTP binding), % at 10 µM; 0.2% of 190,000 active; AID 761;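 active means percent activity GTP binding at least 20 points away from the 100% baseline, either down as inhibitor or up as activator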;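 further: median bead fluorescence of bound Bodipy-FL-GTP at 100 nM; below 100% means less GTP binding so inhibitor and above means activator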
Rab2A wt mod = changes GTP binding to wildtype dog Rab2A, up or down. GST-Rab2 wt beads, Bodipy-GTP binding, flow cytometry. GTP binding activity, % at 10 µM. 0.19% of 190,000 active. AID 760;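 active means GTP binding activity at least 20 points away from 100%, either lowered or raised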
HRas wt GTP = changes GTP binding to wildtype human HRas | P01112 | GST-Ras wt beads, Bodipy-FL-GTP binding, flow cytometry; actives lie on both sides | GTP binding activity, % at 10 µM | 0.14% of 190,000 active;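 active means GTP binding activity at least 20% away from the 100% baseline, either lowered as inhibitor or raised as activator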
Target sequence (P01112 whole entry, looked up): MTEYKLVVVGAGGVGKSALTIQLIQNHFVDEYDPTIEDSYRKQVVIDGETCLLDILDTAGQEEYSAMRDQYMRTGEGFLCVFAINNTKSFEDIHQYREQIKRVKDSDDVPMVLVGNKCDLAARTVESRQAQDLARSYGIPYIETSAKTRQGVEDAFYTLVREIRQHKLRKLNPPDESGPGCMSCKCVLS
Rac1 act GTP bind = modulators of GTP binding to human Rac1 activated mutant; AID 764; 0.11% of 190,000 active; P63000; percent activity (GTP binding), % at 10 µM; GST-Rac1 activated beads, fluorescent GTP binding, flow cytometry; actives lie on both sides; 100% means binding = to untreated wells;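 active means GTP binding at least 20 percentage points away from the 100% baseline, in either direction, so actives lie on both sides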
Each line names hits and unclear results; the compound was inactive in the other large screens; [ ] = remark or other dose. An excerpt weighted towards active compounds, which were near 0.37% of everything screened.

NC(CC(=O)O)c1ccc(Br)cc1 (stereo unspecified)	none
Cc1cn2c(nc(=O)c3cccnc32)s1	Rac1 wt GTP bind 76.0
Nc1[nH]n2c(=O)cc(-c3ccccc3)nc2c1N=Nc1ccccc1	none
O=C(O)c1cc(N2N=C(C(F)(F)F)/C(=C/C=C/c3ccco3)C2=O)ccc1Cl	Cdc42 wt GTP 79.0, Rac1 act GTP bind 76.0
COc1ccc(C2CC(c3ccccc3)=NN2c2ccc(S(N)(=O)=O)cc2)cc1 (stereo unspecified)	Cdc42 wt GTP 78.0
Cc1ccc(NN2C(=O)C=C(c3ccc(Cl)cc3)C2=O)cc1	none
CCCN(CC1CC1)C(=S)Nc1ccc(Oc2ccccc2)cc1	Cdc42 wt GTP 79
O=C(COc1cc(Cl)ccc1Cl)Nc1nnc(CC(=O)N2CCOCC2)s1	Cdc42 wt GTP 71, Rab2A wt mod 72, HRas wt GTP 70
COc1cccc2sc(Nc3nc(-c4ccccn4)cs3)nc12	Rac1 wt GTP bind 79.0
O=c1c2ccccc2nc2c3ccccc3c(NCc3ccccn3)nn12	Rac1 wt GTP bind 65.0, Cdc42 wt GTP 75.0, Rab2A wt mod 74.0, HRas wt GTP 76.0
c1ccc(Nc2nc(-c3ccccn3)cs2)cc1	none
COc1cc(/C=C2/SC(=S)NC2=O)ccc1OS(=O)(=O)c1ccc(C)cc1	none
COc1cc2[nH]c(=S)nc(NCCc3ccc(S(N)(=O)=O)cc3)c2cc1OC	Rac1 wt GTP bind 40, Cdc42 wt GTP 32, Rab2A wt mod 37, HRas wt GTP 35, Rac1 act GTP bind 61
Cc1ccc(/C=C2\SC(=S)N(Cc3ccccc3)C2=O)o1	none
COc1ccc(CNc2nc3ccccc3n2Cc2ccc(C)cc2)cc1OC	Rac1 wt GTP bind 142[activator], Cdc42 wt GTP 131[activator], Rab2A wt mod 123[activator], HRas wt GTP 121[activator], Rac1 act GTP bind 125[activator]
NC(=O)C1(N2CCCCC2)CCN(C(=S)Nc2cc(F)cc(F)c2)CC1	none
CCOc1ccccc1NC(=O)CSc1ccc2nnc(-c3cccnc3)n2n1	Rac1 wt GTP bind 58, Cdc42 wt GTP 65, Rab2A wt mod 64, HRas wt GTP 69, Rac1 act GTP bind 76
COc1ccc(OC)c(NC(=O)CN(C)S(=O)(=O)c2ccc(Cl)cc2)c1	none
COc1ccc(/C=C(\NC(=O)c2ccccc2)C(=O)OC[C@@H]2CCC[N+]3(C)CCCCC23)cc1OC (stereo partly specified)	none
CC(=O)Nc1ccc(NC(=O)c2ccccc2C)cc1	none
COc1ccc(-n2c(SCc3ccc([N+](=O)[O-])cc3)nnc2-c2ccc(C)cc2)cc1	none
COc1ccc(N(CC(=O)Nc2nccs2)S(=O)(=O)c2c(C)[nH]c(=O)[nH]c2=O)cc1	none
CCNC(=O)COC(=O)COc1ccc(Cl)cc1C	none
Cc1c(NC(=O)c2ccc(Br)s2)c(=O)n(-c2ccccc2)n1C	none
